{"source": "PubChem BioAssay (NCATS)", "note": "Inconclusive results are not listed. Activity calls are given as the source filed them. Calls come from the whole dose curve; as a rule, active = well fitted curve in the direction sought with a large enough effect; inconclusive = small, poorly fitted or top-dose-only effect, or another doubt; inactive = no such curve, though single readings can be large; an effect the other way counts as inactive or inconclusive. % is set by controls: 0 for no effect and ±100 for the full control effect."}
{"target": "Calcium and integrin-binding protein 1 (Homo sapiens) (UniProt Q99828)", "sequence (Q99828 whole entry, looked up)": "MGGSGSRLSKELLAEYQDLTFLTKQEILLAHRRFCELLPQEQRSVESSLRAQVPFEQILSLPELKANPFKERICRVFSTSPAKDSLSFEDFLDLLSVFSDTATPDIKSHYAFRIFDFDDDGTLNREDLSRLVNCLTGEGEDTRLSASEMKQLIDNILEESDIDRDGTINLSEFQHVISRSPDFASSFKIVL", "assay": "Primary qHTS for Identification of Calcium Integrin Binding Protein 1 (CIB1) Competitor (AID 1508620); note: top concentration of the series differs between compounds", "conditions": "CIB1-GST / FITC-alphaIIb peptide fluorescence polarization; series mostly up to 114 µM; activity change, negative = inhibition: at the top concentration", "how_it_was_run": "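Fluorescence polarization competition: GST-tagged CIB1 (1 uM final) preincubated with compound 15 min at room temperature, then FITC-labelled alphaIIb peptide (100 nM final) added. After 15 min at room temperature, polarization read at Ex 480/Em 540.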"}
{"compound": "O=C1NC(c2ccccc2)(c2ccccc2)C(=O)N1COP(=O)(O)O", "activity change, negative = inhibition": "-1.87% (inactive)"}
{"compound": "CCOC(=O)C(=O)c1csc(NC=O)n1", "activity change, negative = inhibition": "-1.05% (inactive)"}
{"compound": "CC1c2ccccc2CN1NC(=O)c1ccc(Cl)c(S(N)(=O)=O)c1", "note": "(centres undefined)", "activity change, negative = inhibition": "0.121% (inactive)"}
{"compound": "O=C(O)CNC(=O)CNC(=O)CNC(=O)CSC(=O)c1ccccc1", "activity change, negative = inhibition": "15% (inactive)"}
{"compound": "CC(=O)OCC(=O)[C@@]1(O)[C@H](OC(C)=O)C[C@H]2[C@@H]3CCC4=CC(=O)C=C[C@]4(C)[C@@]3(F)[C@@H](O)C[C@@]21C", "activity change, negative = inhibition": "-5.94% (inactive)"}
{"compound": "CC(C)C(=O)OCc1cccc(OC(=O)[C@@H]2N3C(=O)[C@@H](NC(=O)Cc4ccccc4)[C@H]3SC2(C)C)c1", "activity change, negative = inhibition": "1.86% (inactive)"}
{"compound": "O=C(O)c1ccccc1Nc1cc(Cl)ccc1C(=O)O", "activity change, negative = inhibition": "-3.07% [at 57.7 µM] (inactive)"}
{"compound": "CC(C)OP(=O)(CP(=O)(OC(C)C)OC(C)C)OC(C)C", "activity change, negative = inhibition": "1.49% (inactive)"}
{"compound": "O=C(O)c1[nH]n(-c2ccc(S(=O)(=O)O)cc2)c(=O)c1N=Nc1ccc(S(=O)(=O)O)cc1", "activity change, negative = inhibition": "-0.692% (inactive)"}
{"compound": "C[N+]1(CC2COC(c3ccccc3)(c3ccccc3)O2)CCCCC1", "note": "(centres undefined)", "activity change, negative = inhibition": "8.2% [at 57.7 µM] (inactive)"}
{"compound": "CC(C)NC(=O)c1ccc(C=O)cc1", "activity change, negative = inhibition": "1.24% (inactive)"}
{"compound": "CCOC(=O)N1CCC(n2c(=O)[nH]c3cc(Cl)ccc32)CC1", "activity change, negative = inhibition": "1.12% (inactive)"}
{"compound": "C=CC[N+]1([C@H]2C[C@H]3[C@@H]4CC[C@H]5C[C@H](OC(C)=O)[C@@H](N6CCCCC6)C[C@]5(C)[C@H]4CC[C@]3(C)[C@H]2OC(=O)CC)CCCCC1", "activity change, negative = inhibition": "-0.833% (inactive)"}
{"compound": "O=C1NCCN1CCN1CCC(c2cn(-c3ccc(F)cc3)c3ccc(Cl)cc23)CC1", "activity change, negative = inhibition": "-19.7% (inactive)"}
{"compound": "CCCCN(CCCC)C(C(N)=O)c1ccc(OC)cc1", "note": "(centres undefined)", "activity change, negative = inhibition": "-5.52% (inactive)"}
{"compound": "CC1CN(c2cc3c(cc2F)c(=O)c(C(=O)O)cn3-c2ccc(F)cc2F)CCN1", "note": "(centres undefined)", "activity change, negative = inhibition": "2.01% (inactive)"}
{"compound": "CC1(C)O[C@@H]2C[C@H]3[C@@H]4CCC5=CC(=O)C=C[C@]5(C)[C@@]4(F)[C@@H](O)C[C@]3(C)[C@]2(C(=O)CO)O1", "activity change, negative = inhibition": "2.03% (inactive)"}
{"compound": "CCN(CC)C(=O)C1CN2CCc3cc(OC)c(OC)cc3C2CC1OC(C)=O", "note": "(centres undefined)", "activity change, negative = inhibition": "6.26% (inactive)"}
{"compound": "C[C@@]12CCC[C@H]1[C@@H]1CC[C@H]3C[C@@H](O)CC[C@]3(C)[C@H]1CC2", "activity change, negative = inhibition": "-1.78% (inactive)"}
{"compound": "Cc1ncc(CO)c(CO)c1O", "activity change, negative = inhibition": "-7.86% (inactive)"}
{"compound": "CN(C)CCN(Cc1ccsc1)c1ccccn1", "activity change, negative = inhibition": "-5.33% (inactive)"}
{"compound": "Cc1cccc(OCC(O)CNC(C)(C)C)c1C", "note": "(centres undefined)", "activity change, negative = inhibition": "-0.158% (inactive)"}
{"compound": "C=C(C)C(=O)OCC(O)CO", "note": "(centres undefined)", "activity change, negative = inhibition": "1.66% (inactive)"}
{"compound": "CC(C)(C)NCC(O)COc1ccccc1OCC1CCCO1", "note": "(centres undefined)", "activity change, negative = inhibition": "0.0835% (inactive)"}
{"compound": "CC[N+](CC)(CC)CCOC(=O)C(C1CCCC1)C1CCCC1", "activity change, negative = inhibition": "1.1% (inactive)"}
{"compound": "CC(=O)c1cc2ccccc2s1", "activity change, negative = inhibition": "-1.64% (inactive)"}
{"compound": "CN1CCN(N)CC1", "activity change, negative = inhibition": "-0.0233% (inactive)"}
{"compound": "CC1(C)OC(=O)Nc2ccc(Br)cc21", "activity change, negative = inhibition": "-2.37% (inactive)"}
{"compound": "CC(=O)Nc1ccc(S(=O)(=O)Nc2cc(C)on2)cc1", "Potency": "inactive"}
{"compound": "CO[C@@H]1[C@@H](O[C@@H]2O[C@H](C)[C@@H](O[C@H]3C[C@@](C)(O)[C@@H](O)[C@H](C)O3)[C@H](N(C)C)[C@H]2O)[C@@H](CC=O)C[C@@H](C)[C@@H](O[C@@H]2CC[C@H](N(C)C)[C@@H](C)O2)/C=C/C=C/C[C@@H](C)OC(=O)C[C@H]1OC(C)=O", "activity change, negative = inhibition": "3.71% (inactive)"}
{"compound": "CCC[C@H](N[C@@H](C)C(=O)N1[C@H](C(=O)O)C[C@@H]2CCCC[C@@H]21)C(=O)OCC", "activity change, negative = inhibition": "-7.74% (inactive)"}
{"compound": "CC(C)CCCC(C)NCCC(C)C", "note": "(centres undefined)", "activity change, negative = inhibition": "2.48% (inactive)"}
{"compound": "Cc1cccc(C)c1NC(=O)c1cc(S(N)(=O)=O)c(Cl)cc1O", "activity change, negative = inhibition": "-8.39% (inactive)"}
{"compound": "CN1N=C(C(N)=O)CCC1=O", "activity change, negative = inhibition": "0.175% (inactive)"}
{"compound": "CCNC(=O)NCCCOc1cccc(CN2CCCCC2)c1", "activity change, negative = inhibition": "-0.0273% (inactive)"}
{"compound": "OC1(c2ccc(Cl)c(C(F)(F)F)c2)CCN(CCCC(c2ccc(F)cc2)c2ccc(F)cc2)CC1", "Potency": "inactive"}
{"compound": "COc1ccc(CCC(C)=O)cc1", "activity change, negative = inhibition": "2.28% (inactive)"}
{"test_system": "not listed separately", "assay": "Primary qHTS for small molecule stabilizers of the endoplasmic reticulum resident proteome: Secreted ER Calcium Modulated Protein (SERCaMP) assay (AID 1508630)", "conditions": "SH-SY5Y GLuc-SERCaMP (Gaussia luciferase released on ER calcium loss) secretion, thapsigargin, luminescence; series mostly up to 38.4 µM; activity change, negative = inhibition: at the top concentration", "how_it_was_run": "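The SH-SY5Y reporter protocol was run at 3 concentrations up to 38.3 uM (primary) or 11 concentrations (follow-up): 16 h compound, 100 nM thapsigargin for 4 h, then extracellular luciferase luminescence.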"}
{"compound": "O=C1NC(c2ccccc2)(c2ccccc2)C(=O)N1COP(=O)(O)O", "activity change, negative = inhibition": "-21.9% (inactive)"}
{"compound": "CCOC(=O)C(=O)c1csc(NC=O)n1", "activity change, negative = inhibition": "-33.1% (inactive)"}
{"compound": "CC1c2ccccc2CN1NC(=O)c1ccc(Cl)c(S(N)(=O)=O)c1", "note": "(centres undefined)", "activity change, negative = inhibition": "-26.7% (inactive)"}
{"compound": "O=C(O)CNC(=O)CNC(=O)CNC(=O)CSC(=O)c1ccccc1", "activity change, negative = inhibition": "-31.1% (inactive)"}
{"compound": "CC(=O)OCC(=O)[C@@]1(O)[C@H](OC(C)=O)C[C@H]2[C@@H]3CCC4=CC(=O)C=C[C@]4(C)[C@@]3(F)[C@@H](O)C[C@@]21C", "activity change, negative = inhibition": "11.9% (inactive)"}
{"compound": "CC(C)C(=O)OCc1cccc(OC(=O)[C@@H]2N3C(=O)[C@@H](NC(=O)Cc4ccccc4)[C@H]3SC2(C)C)c1", "activity change, negative = inhibition": "12.7% (inactive)"}
{"compound": "O=C(O)c1ccccc1Nc1cc(Cl)ccc1C(=O)O", "activity change, negative = inhibition": "-0.712% [at 21.6 µM] (inactive)"}
{"compound": "CC(C)OP(=O)(CP(=O)(OC(C)C)OC(C)C)OC(C)C", "activity change, negative = inhibition": "19.2% (inactive)"}
{"compound": "O=C(O)c1[nH]n(-c2ccc(S(=O)(=O)O)cc2)c(=O)c1N=Nc1ccc(S(=O)(=O)O)cc1", "activity change, negative = inhibition": "-11.5% (inactive)"}
{"compound": "C[N+]1(CC2COC(c3ccccc3)(c3ccccc3)O2)CCCCC1", "note": "(centres undefined)", "activity change, negative = inhibition": "-15.9% [at 21.6 µM] (inactive)"}
{"compound": "CC(C)NC(=O)c1ccc(C=O)cc1", "activity change, negative = inhibition": "-42% (inactive)"}
{"compound": "CCOC(=O)N1CCC(n2c(=O)[nH]c3cc(Cl)ccc32)CC1", "activity change, negative = inhibition": "-5.84% (inactive)"}
{"compound": "C=CC[N+]1([C@H]2C[C@H]3[C@@H]4CC[C@H]5C[C@H](OC(C)=O)[C@@H](N6CCCCC6)C[C@]5(C)[C@H]4CC[C@]3(C)[C@H]2OC(=O)CC)CCCCC1", "activity change, negative = inhibition": "-13.5% (inactive)"}
{"compound": "O=C1NCCN1CCN1CCC(c2cn(-c3ccc(F)cc3)c3ccc(Cl)cc23)CC1", "activity change, negative = inhibition": "10.1% (inactive)"}
{"compound": "CCCCN(CCCC)C(C(N)=O)c1ccc(OC)cc1", "note": "(centres undefined)", "activity change, negative = inhibition": "5.84% (inactive)"}
{"compound": "CC1CN(c2cc3c(cc2F)c(=O)c(C(=O)O)cn3-c2ccc(F)cc2F)CCN1", "note": "(centres undefined)", "activity change, negative = inhibition": "-17% [at 3.88 µM] (inactive)"}
{"compound": "CC1(C)O[C@@H]2C[C@H]3[C@@H]4CCC5=CC(=O)C=C[C@]5(C)[C@@]4(F)[C@@H](O)C[C@]3(C)[C@]2(C(=O)CO)O1", "activity change, negative = inhibition": "54.4% (inactive)"}
{"compound": "CCN(CC)C(=O)C1CN2CCc3cc(OC)c(OC)cc3C2CC1OC(C)=O", "note": "(centres undefined)", "activity change, negative = inhibition": "18.6% (inactive)"}
{"compound": "C[C@@]12CCC[C@H]1[C@@H]1CC[C@H]3C[C@@H](O)CC[C@]3(C)[C@H]1CC2", "activity change, negative = inhibition": "25.1% (inactive)"}
{"compound": "Cc1ncc(CO)c(CO)c1O", "activity change, negative = inhibition": "-17.3% (inactive)"}
{"compound": "CN(C)CCN(Cc1ccsc1)c1ccccn1", "activity change, negative = inhibition": "-21.5% (inactive)"}
{"compound": "Cc1cccc(OCC(O)CNC(C)(C)C)c1C", "note": "(centres undefined)", "activity change, negative = inhibition": "-19% (inactive)"}
{"compound": "C=C(C)C(=O)OCC(O)CO", "note": "(centres undefined)", "activity change, negative = inhibition": "-11.8% (inactive)"}
{"compound": "CC(C)(C)NCC(O)COc1ccccc1OCC1CCCO1", "note": "(centres undefined)", "activity change, negative = inhibition": "5.39% (inactive)"}
{"compound": "CC[N+](CC)(CC)CCOC(=O)C(C1CCCC1)C1CCCC1", "activity change, negative = inhibition": "-17.6% (inactive)"}
{"compound": "CC(=O)c1cc2ccccc2s1", "activity change, negative = inhibition": "-28.6% (inactive)"}
{"compound": "CN1CCN(N)CC1", "activity change, negative = inhibition": "-8.03% (inactive)"}
{"compound": "CC1(C)OC(=O)Nc2ccc(Br)cc21", "activity change, negative = inhibition": "-17.5% (inactive)"}
{"compound": "CC(=O)Nc1ccc(S(=O)(=O)Nc2cc(C)on2)cc1", "activity change, negative = inhibition": "-22% (inactive)"}
{"compound": "CO[C@@H]1[C@@H](O[C@@H]2O[C@H](C)[C@@H](O[C@H]3C[C@@](C)(O)[C@@H](O)[C@H](C)O3)[C@H](N(C)C)[C@H]2O)[C@@H](CC=O)C[C@@H](C)[C@@H](O[C@@H]2CC[C@H](N(C)C)[C@@H](C)O2)/C=C/C=C/C[C@@H](C)OC(=O)C[C@H]1OC(C)=O", "activity change, negative = inhibition": "-25% (inactive)"}
{"compound": "CCC[C@H](N[C@@H](C)C(=O)N1[C@H](C(=O)O)C[C@@H]2CCCC[C@@H]21)C(=O)OCC", "activity change, negative = inhibition": "-17.8% (inactive)"}
{"compound": "CC(C)CCCC(C)NCCC(C)C", "note": "(centres undefined)", "activity change, negative = inhibition": "0.707% (inactive)"}
{"compound": "Cc1cccc(C)c1NC(=O)c1cc(S(N)(=O)=O)c(Cl)cc1O", "activity change, negative = inhibition": "-6.53% (inactive)"}
{"compound": "CN1N=C(C(N)=O)CCC1=O", "activity change, negative = inhibition": "-25.6% (inactive)"}
{"compound": "CCNC(=O)NCCCOc1cccc(CN2CCCCC2)c1", "activity change, negative = inhibition": "19.8% (inactive)"}
{"compound": "OC1(c2ccc(Cl)c(C(F)(F)F)c2)CCN(CCCC(c2ccc(F)cc2)c2ccc(F)cc2)CC1", "activity change, negative = inhibition": "66.2% (inactive)"}
{"compound": "COc1ccc(CCC(C)=O)cc1", "activity change, negative = inhibition": "-9.53% (inactive)"}
